The entries come from a sample that favours hits as a whole.
Giardia FBPA inh: Giardia lamblia aldolase inhibition; A8B2U2; 290,000 compounds, 0.71% hits; Potency, µM (doses to about 59.6 µM), inactives show top-dose activity, negative = inhibition, most hits filed as inhibitors; AID 2451; purified Giardia FBPA; also: potency is read from the fitted curve at half-maximal effect; % is scaled to controls: 0 for no effect and ±100 for the full control effect; nearly all actives have a fitted effect of over 55% in size
Target sequence (A8B2U2 whole entry, looked up): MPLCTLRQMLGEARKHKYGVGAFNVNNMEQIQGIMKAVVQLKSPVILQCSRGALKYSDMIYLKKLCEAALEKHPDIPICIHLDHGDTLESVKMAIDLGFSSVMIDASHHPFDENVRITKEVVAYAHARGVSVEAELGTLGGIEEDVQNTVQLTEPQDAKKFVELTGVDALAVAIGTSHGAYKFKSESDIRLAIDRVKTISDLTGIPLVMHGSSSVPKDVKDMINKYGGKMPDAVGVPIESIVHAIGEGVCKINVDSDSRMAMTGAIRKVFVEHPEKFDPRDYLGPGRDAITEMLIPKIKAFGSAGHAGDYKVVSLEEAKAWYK
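Giardia FBPA (40 nM reagent) was preincubated 10 min at RT with compound (up to 57.5 uM final), then substrate plus GAPDH/TPI/NAD/arsenate coupling system with diaphorase/resazurin was added; resorufin fluorescence (525/598 nm) was read after 20 min.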
LmPK inh: blocks Leishmania mexicana pyruvate kinase activity. Potency, µM (titrated, usually from 57.5 µM), without a hit: at the top dose activity change, negative = inhibition, hits mostly inhibitors. purified LmPK, Kinase-Glo ATP luminescence, 1 h. Q27686. 290,000 compounds, 0.37% hits; also: potency is read from the fitted curve at half-maximal effect; % is scaled to controls: 0 for no effect and ±100 for the full control effect
Target sequence (Q27686 whole entry, looked up): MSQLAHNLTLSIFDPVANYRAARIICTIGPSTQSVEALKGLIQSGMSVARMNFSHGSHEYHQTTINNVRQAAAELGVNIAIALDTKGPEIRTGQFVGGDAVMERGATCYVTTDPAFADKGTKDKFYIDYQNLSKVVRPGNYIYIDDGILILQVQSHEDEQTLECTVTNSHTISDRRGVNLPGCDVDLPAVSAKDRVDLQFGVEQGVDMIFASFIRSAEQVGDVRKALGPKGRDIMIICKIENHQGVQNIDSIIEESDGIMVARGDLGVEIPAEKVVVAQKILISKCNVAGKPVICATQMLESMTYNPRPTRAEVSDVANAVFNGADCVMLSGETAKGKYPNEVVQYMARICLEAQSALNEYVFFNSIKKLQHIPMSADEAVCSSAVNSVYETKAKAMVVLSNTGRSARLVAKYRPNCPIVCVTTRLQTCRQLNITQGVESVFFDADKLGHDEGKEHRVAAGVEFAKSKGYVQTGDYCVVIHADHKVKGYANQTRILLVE
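ATP generated from ADP (0.1 mM) and PEP (0.5 mM) by 0.1 nM LmPK over 1 h at room temperature (pH 7.2 imidazole buffer) was detected by coupled luciferase luminescence. Values were normalized to uninhibited and no-enzyme wells.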
RE007 growth inh: less growth of the S. pombe RE007 Vpr strain; S. pombe RE007 Vpr strain, BacTiter-Glo ATP luminescence, 24 h; 360,000 compounds, 0.21% hits; Potency, µM (titrated, usually from 92.2 µM), for the others: at the top dose activity change, negative = less growth, hits mostly inhibitors; active = well fitted falling curve with a large enough effect; inconclusive = small, poorly fitted or top-dose-only effect; inactive = no such curve, though single readings can be large or run the other way; also: potency is read from the fitted curve at half-maximal effect; % is scaled to controls: 0 for no effect and ±100 for the full control effect; nearly all actives have a fitted effect of over 50% in size
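Fission yeast strain RE007, carrying one chromosomally integrated HIV-1 vpr copy, was seeded at OD 0.01 in PMG+AL medium with 23 nL pinned compound. After 24 h at 30 °C and 99% humidity, viability was read by BacTiter-Glo luminescence.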
CHX counter: counter-screen for Shiga toxin inhibitors: cycloheximide protein synthesis inhibition. cell reporter, cycloheximide protein synthesis inhibition counterscreen. max response, %. 300,000 compounds, 12% hits; in the data active = max response mostly above about 13%, no sharp cut-off; inactive = mostly below about 14%; also: read at 38.3 µM for the half of the compounds with a filed dose; 0% is about no effect
TbPYK inhibitor: T. brucei pyruvate kinase inhibition; Q57TT1; TbPYK enzyme, Kinase-Glo Plus ATP luminescence, 45 min; Potency, µM (titrated, usually from 76.8 µM), for inactives: at the highest dose activity, negative = inhibition, usual class: inhibitors; 410,000 compounds, 0.12% hits; AID 624173; also: potency is read from the fitted curve at half-maximal effect; % is scaled to controls: 0 for no effect and ±100 for the full control effect; nearly all actives have a fitted effect of over 50% in size
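Assay buffer: 50 mM TEA pH 7.2, 100 mM KCl, 10 mM MgCl2, 0.05% BSA, 0.01% Tween-20. Pyruvate kinase from T. brucei plus substrate met compound, then ADP (130 uM final). Luminescence was read post 45 min RT.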
Shiga inhibitor: Shiga toxin inhibition. 290,000 compounds, 9.2% hits. Vero cells, Shiga toxin protein synthesis inhibition reporter. inhibition, % at 38.7 µM; in the data active = inhibition mostly above about 28%, no sharp cut-off; inactive = mostly below about 43%; also: 0% is about no effect
* = called active by the depositor; ? = inconclusive; . = not tested or not shown; + = active, no number. Unless noted, calls follow the shape of the dose curve; as a rule, active = well fitted curve in the direction sought with a large enough effect; inconclusive = small, poorly fitted or top-dose-only effect, or another doubt; inactive = no such curve, though single readings can be large; an effect the other way counts as inactive or inconclusive.

SMILES | Giardia FBPA inh | LmPK inh | RE007 growth inh | CHX counter | TbPYK inhibitor | Shiga inhibitor
COc1ccc(CNC(=O)CCC2N=C3c4ccccc4N=C(SCC(=O)NCCc4ccc(OC)c(OC)c4)N3C2=O)cc1 (stereo unspecified) | . | . | . | . | -12.4% | .
Cc1ccc(CN=c2c([N+](=O)[O-])nn(-c3ccc4c(c3)OCCO4)n2O)cc1 | -9.2% | -0.9% | -2.7% | 72.8* | -7.6% | 164.5*
CCCCCCOc1ccc(C2C(=O)N(C3CCCCC3)CC(=O)N2CCC)cc1 (stereo unspecified) | . | . | . | . | -1.8% | .
O=C(Nc1ccc(Cl)cc1)c1ccc(-n2cccn2)c([N+](=O)[O-])c1 | -11.9% | -3.4% | 0.7% | 23.6* | 0.6% | 30.2
CN(C)c1ccc(CNC(=O)C2CCCN(S(=O)(=O)c3ccc4c(c3)CCCC(=O)N4)C2)cc1 (stereo unspecified) | . | . | . | . | 2.6% | .
CCOC(=O)c1ccc(N=c2ssnc2Cl)cc1 | ? | -12.3% | ? | 22.8* | 35.5µM* | 52.8*
Cc1nc(-c2ccc(C(=O)N3CCOCC3)cc2)cs1 | 18.1% | -10.4% | 10.0% | 31.7* | -18.1% | 47.8
CC(C)CCn1cnc2c(cnn2-c2ccc(F)cc2)c1=O | 11.4% | -1.7% | -12.3% | 36.0* | 3.3% | 59.5*
Cc1ccccc1NC(=O)C1CCN(S(=O)(=O)c2c(C)noc2/C=C/c2ccco2)CC1 | . | . | . | . | 0.5% | .
NNC(=O)c1ccc(Cn2cc(Br)cn2)o1 | -1.4% | 2.7% | -19.8% | 27.2* | 0.3% | 61.0*
O=C(NCCCN1CCOCC1)c1sc2cc(F)ccc2c1Cl | -4.5% | -2.0% | -8.6% | 37.5* | -7.7% | 41.9*
Cc1cc(Cl)c2oc(C(=O)N3CCN(c4cccc(C)n4)CC3)c(C)c2c1 | -10.1% | 5.3% | -28.5% | 46.6* | 5.3% | .
Cc1cccc(NC(=O)Nc2cccc(F)c2)n1 | 7.7% | 0.1% | -12.4% | 52.5* | -4.2% | 78.7*
CCOC(=O)c1ccc(NC(=O)c2cc(=O)c3ccc(C)c(C)c3o2)cc1 | . | . | . | . | -0.7% | .
CCOC(=O)N1CCN(Cc2nc(N)nc(Nc3ccc(Cl)cc3)n2)CC1 | -1.1% | 7.1% | 2.8% | 14.0* | -1.7% | 40.0
CC(=O)c1c(C)oc2c1cc(NS(=O)(=O)c1ccc(Br)cc1)c1ccccc12 | . | . | . | . | 18.2% | .
CC(=O)N(c1ccccc1)C1CC(C)N(C(=O)c2ccccc2)c2ccccc21 (stereo unspecified) | -0.6% | 0.5% | -10.5% | 3.7 | -13.8% | .
CN(C)c1ccc(-c2nnc(-c3cccs3)o2)cc1 | -0.2% | 4.4% | -4.9% | 10.8 | -6.3% | 34.1
COc1cc(Cl)ccc1OCc1cc(C(=O)N2CCN(C3CCCCC3)CC2)no1 | . | . | -2.2% | . | 2.2% | .
O=C(Cc1ccsc1)Nc1ccc(S(=O)(=O)C(F)F)cc1 | -0.8% | -0.3% | 14.5% | 23.2* | 2.4% | 48.8*
O=C(N/N=C/c1ccc(Cl)cc1)c1n[nH]c2c1CCCC2 | 4.1% | -2.2% | 12.7% | 40.9* | 2.6% | 82.6*
COc1ccc(CN2CN=C(Nc3nc4ccccc4s3)NC2)cc1 | -2.0% | 0.1% | -5.7% | -3.9 | 9.5% | -12.6
O=C1N(Cc2cccnc2)C[C@@H]2C[C@@H](c3cccc(Oc4ccccc4)c3)N3CCC[C@@]123 | 4.2% | 0.8% | -0.2% | -2.3 | 6.3% | 16.8
CC(C)(C)C(=O)N1CCN(c2ccc(NC(=O)c3ccc([N+](=O)[O-])o3)cc2)CC1 | -4.5% | -4.4% | -11.4% | 51.9* | -0.2% | 39.3*
Cc1ccc2c(c1)c1c3n2CCN(C(=O)CCl)C3CCC1 (stereo unspecified) | -19.7% | 0.4% | 8.4% | 9.8* | -0.4% | 23.8
SMILES | Giardia FBPA inh | LmPK inh | RE007 growth inh | CHX counter | TbPYK inhibitor | Shiga inhibitor
CCOC(=O)Cc1ccc(NC(=O)c2ccccc2Br)cc1 | -2.3% | -0.3% | 18.9% | 19.0* | -0.6% | 36.8
Cc1ccc2nc(N3C(=O)CNC3=S)sc2c1 | ? | ? | ? | 47.1* | -25.6% | 56.2*
Clc1ncccc1-c1nc2ccccc2s1 | 2.4% | 3.6% | 2.0% | 34.4* | 2.6% | 105.9*
Cc1cc(C(=O)N2CCc3ccccc3C2)n[nH]1 | 4.4% | 1.5% | 4.0% | 23.8* | -7.5% | 53.3*
CC1CCN(c2nc(-c3cccnc3)nc3scc(-c4ccccc4)c23)CC1 | 7.1% | 2.7% | 1.0% | -2.6 | -8.2% | 11.9
O=C(N/N=C/c1ccc([N+](=O)[O-])cc1)c1[nH]ncc1Br | 2.8% | ? | 6.7% | 46.7* | -0.7% | 81.6*
CCCCNC(=S)N(CCO)Cc1cc2cc3c(cc2[nH]c1=O)OCCO3 | 5.2% | 3.4% | 1.6% | -4.2 | -14.6% | -17.0
Cc1csc2nc(CCNS(=O)(=O)c3cccs3)cn12 | -6.2% | 6.9% | -1.6% | 18.1* | 2.7% | 32.4
NC(=O)COC(=O)c1ccc2noc(-c3ccccc3)c2c1 | -5.8% | -4.5% | -17.3% | 57.2* | 2.4% | 81.0*
CCCc1nnc(NC(=O)c2cccnc2)s1 | 2.0% | 11.2% | 2.2% | 1.4 | -7.4% | 14.6
Cc1cc(-c2ccc(Cl)cc2Cl)c(C#N)c(=O)[nH]1 | -2.8% | -0.6% | 10.1% | 21.0* | -17.9% | 43.8*
Cc1cc(C)nc(NN=CC2=C(N3CCOCC3)/C(=C/c3ccc(Cl)cc3)CC2)n1 | . | . | -4.5% | . | 2.6% | .
O=C(Nc1ccncc1)C1CC1c1ccccc1 (stereo unspecified) | 3.5% | 1.2% | 1.1% | 2.2 | -0.8% | -8.6
CCOC(=O)c1sc(NC(=O)c2cccc(S(=O)(=O)N(CC)CC)c2)cc1C | 0.6% | -4.7% | -1.1% | -0.4 | 5.3% | -7.6
COc1ccc(C(=O)C2CCCN(C(=O)c3cc(C)nc(C)n3)C2)cc1OC (stereo unspecified) | 0.4% | 0.2% | -6.0% | 23.8 | 2.0% | 50.4*
COc1ccc(/C=C2\CCc3ccccc3C2=O)cc1Cn1nc(C)cc1C | -10.9% | 2.0% | -17.4% | 21.2* | -5.8% | 43.7
O=C(Nc1ccc(Cl)c(C(F)(F)F)c1)c1ccco1 | -6.0% | 2.1% | ? | 12.8* | -0.3% | 25.3
CNC(=O)Oc1cccc(-c2cn3cc(Cl)ccc3n2)c1 | -15.8% | 14.1µM* | ? | 10.7 | -23.0% | -12.6
CCOc1ccc(NC(=O)C(c2ccccn2)N(C(=O)CCl)c2ccc(OCC)cc2)cc1 (stereo unspecified) | ? | -5.3% | -5.4% | 48.7* | -16.6% | +
CCCc1nn2c(=O)cc(COC(=O)c3ccc(NC(=O)c4cccs4)cc3)nc2s1 | . | . | . | . | -8.5% | .
Cc1ccc(CCNC(=O)c2cc3n(n2)CCCN(Cc2ccc(C)cc2)C3=O)cc1 | . | . | . | . | 0.3% | .
COc1ccc(CCC(=O)Nc2c(-c3ccc(N(C)C)cc3)[nH][nH]c2=O)cc1 | . | . | -5.5% | . | -14.1% | .
O=C(CSCc1ccc(Cl)cc1)Nc1ccccc1O | -6.2% | -0.8% | -1.2% | 13.4 | -4.4% | 21.0
CCOC(=O)c1c(NC(=O)/C=C/c2ccc(OCC)cc2)sc(C(C)=O)c1C | . | . | . | . | 2.2% | .
CC1CN(C(=O)c2ccc(COc3ccc(C(C)C)cc3)o2)CC(C)O1 (stereo unspecified) | -0.5% | 2.9% | 0.4% | 54.2* | -3.5% | 195.5*
C[C@H](Cc1ccccc1)Nc1ncnc2c1ncn2[C@@H]1O[C@H](CO)[C@H](O)[C@H]1O | -5.2% | . | . | . | . | .

High-throughput results: PubChem BioAssay, National Center for Advancing Translational Sciences (NCATS)
